Results from PubChem BioAssay (NCATS).
Inconclusive results are not listed. A number with no mark means an inactive call. Activity calls are given as the source filed them. Calls follow the shape of the full dose curve.

experiment: Confirmatory qHTS to identify inhibitors of SARS-CoV-2 cell entry (AID 1645844); details: SARS-CoV-2 pseudotyped particle cell entry, luciferase; series mostly up to 57.2 µM; activity, negative = inhibition: at the top concentration; also: nearly all actives have a fitted effect of over 45% in size
Source text: Assay Provider: Wei Zheng, Ph.D.
National Center for Advancing Translational Sciences, National Institute of Health, Rockville, MD.
SARS-CoV-2 spike protein, within the viral envelope, mediates viral attachment and infection of host cells. The SARS-CoV-2 spike protein specifically binds to the host receptor ACE2 (Angiotensin-converting enzyme 2). This interaction promotes endocytosis of the viral particle, additional events lead to viral-host cell membrane fusion and release of the viral contents, allowing viral replication.
While SARS-CoV-2 requires BSL-3 facilities for live virus work, pseudotyped partices (PP) that incorporate SARS-CoV-2 spike proteins without replication elements could facilitate studies on viral entry mechanisms in a BSL-2 setting. This PP cell entry assay could also enable screening of small molecule compound libraries in BSL-2 setting to identify inhibitors of SARS-CoV-2 cell entry.
SEQUENCE No. (e.g., 1, 2, 3, etc.); […] (e.g., Cells, Incubation, Reagent, etc.); VALUE and DESCRIPTION.
1. Cells. Seed 1500 HEK293-ACE2 cells (Expi293F with stable expression of human ACE2) in 2 uL/well media (DMEM, 10% FBS, 1x L-glutamine, 1x Pen/Strep, 1 ug/ml puromycin) in white 1536-well assay plates (Greiner #782073).
2. Incubation. Incubate at 37C with 5% CO2 overnight (~16 h).
3. Compounds. Dispense 23 nL/well compounds in DMSO via pin transfer.
4. Incubation. Incubate for 1 hr at 37C 5% CO2.
5. Reagent. Dispense 2 uL/well of SARS-CoV-2-S pseudotyped particles (PP). [a] PPs are produced with murine leukemia virus pseudotyping). [b] SARS-CoV-2-S is Wuhan-Hu-1 sequence (BEI #NR-52420) with C-terminal 19 amino acid truncation.
6. Centrifugation. […]
7. Incubation. Incubate at for 48 hr at 37C 5% CO2
8. Centrifugation. Remove supernatant with gentle centrifugation using a Blue Washer (BlueCat Bio).
9. Reagent. Dispense 4 uL/well of Bright-Glo Luciferase detection reagent (Promega #E2620).
10. Incubation. Incubate for 5 min at room temperature.
11. Detection. Read luminescence signal (Viewlux plate reader, PerkinElmer). Data was normalized with wells containing SARS-CoV-2-S PP as 100%, and wells containing bald PP (no fusion protein) as 0%.
% is scaled to controls: 0 for no effect and ±100 for the full control effect; potency is read from the fitted curve at half-maximal effect.

SMILES | Potency | activity, negative = inhibition [%] | outcome
CCc1cnn2c(NCc3ccc[n+]([O-])c3)cc(N3CCCC[C@H]3CCO)nc12 | 54.1 nM (active) |  | 
CO[C@H]1C[C@H](O[C@@H]2[C@H](C)O[C@H](O[C@@H]3/C(C)=C/C[C@@H]4C[C@@H](C[C@]5(C=C[C@H](C)[C@@H](C6CCCCC6)O5)O4)OC(=O)[C@@H]4C=C(C)C(O)[C@H]5OC/C(=C\C=C\[C@@H]3C)[C@]54O)C[C@@H]2OC)O[C@@H](C)[C@@H]1O (stereo not given in full) | 2710 nM (active) |  | 
CS(=O)(=O)N1CCC(NC(=O)c2[nH]ncc2NC(=O)c2c(Cl)cccc2Cl)CC1 | 34.1 nM (active) |  | 
COc1ccc(-c2ccc3c(N4CCOC[C@@H]4C)nc(N4CCOC[C@@H]4C)nc3n2)cc1CO | 681 nM (active) |  | 
CCc1cc(C(N)=O)ccc1-n1nc(C(C)C)c2c(-n3cnc(-c4cnn(C)c4)c3)ccnc21 | 10800 nM (active) |  | 
CN(C)CCN1C(=O)c2cccc3cc(NC(N)=O)cc(c23)C1=O | 9610 nM (active) |  | 
O=C(c1ccc(Nc2nc(C3CC3)cn3c(-c4cn[nH]c4)cnc23)c(F)c1)N1CCOCC1 | 3410 nM (active) |  | 
CC(CN1c2ccccc2Sc2cccnc21)N(C)C (stereo not given) | 24100 nM (active) |  | 
CC[C@@]1(O)C(=O)OCc2c1cc1n(c2=O)Cc2c-1nc1ccccc1c2CCNC(C)C | 5.4 nM (active) |  | 
O=c1c(-c2ccc(O)cc2)coc2c([C@@H]3O[C@H](CO)[C@@H](O)[C@H](O)[C@H]3O)c(O)ccc12 |  | -17.3 | 
c1cc(Nc2cc(C3CC3)[nH]n2)nc(Nc2ccc3nc[nH]c3c2)n1 | 192 nM (active) |  | 
O=C(Nc1cc(Oc2cc(F)c(NC(=O)C3(C(=O)Nc4ccc(F)cc4)CC3)cc2F)ccn1)C1CC1 | 21500 nM (active) |  | 
O=C(O)c1ccc(-c2c[nH]c3ncc(-c4ccccc4)cc23)cc1C1CCCC1 | 1360 nM (active) |  | 
C[C@@]1(c2ncncc2F)NC(=O)c2cc(-c3cn[nH]c3)ccc21 | 3040 nM (active) |  | 
COc1cc([C@@H]2c3cc4c(cc3[C@@H](O[C@@H]3O[C@@H]5CO[C@@H](C)O[C@H]5[C@H](O)[C@H]3O)[C@H]3COC(=O)[C@H]23)OCO4)cc(OC)c1OP(=O)(O)O | 541 nM (active) |  | 
O=c1[nH]c([C@@H]2CCCN2)nc2c1oc1ccc(Cl)cc12 | 5410 nM (active) |  | 
COc1cc2c3c(n(CCCn4ccnc4)c(=O)c2cc1OC)-c1cc2c(cc1C3=O)OCO2 | 48.2 nM (active) |  | 
CCNCCS(=O)(=O)NC[C@@]1(c2ccccc2)SC(NC(=O)C(C)(C)C)=NN1C(=O)C(C)(C)C | 60.7 nM (active) |  | 
CN[C@H]1CN(c2ccc3c(=O)c(C(=O)O)cn(-c4nccs4)c3n2)C[C@@H]1OC | 555 nM (active) |  | 
Nc1ccn([C@@H]2C(F)=C(CO)[C@@H](O)[C@H]2O)c(=O)n1 | 1520 nM (active) |  | 

SMILES | Potency | activity, negative = inhibition [%] | outcome
O=c1c(-n2ccnn2)c[nH]n1-c1cc(N2CCOCC2)ncn1 | 4820 nM (active) |  | 
C=C(NC(=O)C(=C)NC(=O)c1csc(C2=N[C@H]3c4csc(n4)[C@H]4NC(=O)c5csc(n5)[C@H]([C@@](C)(O)[C@@H](C)O)NC(=O)[C@H]5CSC(=N5)C(=CC)NC(=O)[C@H]([C@@H](C)O)NC(=O)c5csc(n5)[C@]3(CC2)NC(=O)[C@H](C)NC(=O)C(=C)NC(=O)[C@H](C)NC(=O)[C@H](C(C)CC)N[C@@H]2C=Cc3c([C@H](C)O)cc(nc3[C@H]2O)C(=O)O[C@@H]4C)n1)C(N)=O (stereo not given in full) | 3410 nM (active) |  | 
Cc1cnc(Nc2ccc(F)cc2Cl)nc1-c1c[nH]c(C(=O)NC(CO)c2cccc(Cl)c2)c1 (stereo not given) | 3830 nM (active) |  | 
CNC(=O)c1cccc(-c2ccc3c(N4CCOC[C@@H]4C)nc(N4CCOC[C@@H]4C)nc3n2)c1 | 2410 nM (active) |  | 
OC1CCC(Oc2cccc3cnc(Nc4ccc5nc[nH]c5c4)nc23)CC1 (stereo not given) | 482 nM (active) |  | 
CC(C)OC(=O)[C@H](C)N[P@](=O)(CO[C@H](C)Cn1cnc2c(N)ncnc21)Oc1ccccc1 | 10.8 nM (active) |  | 
Nc1ncc(C(=O)NC2CN(C(=O)C3CC3)C2)c2ccc(-c3cccc(F)c3)nc12 | 2710 nM (active) |  | 
CC(CN1c2ccccc2Sc2ccc(S(=O)(=O)N(C)C)cc21)N(C)C (stereo not given) | 39300 nM (active) |  | 
CCCCN=C(N)NC(=N)N |  |  | inactive
CCCCC(=O)OCC(=O)[C@]1(O)Cc2c(O)c3c(c(O)c2[C@@H](O[C@H]2C[C@H](NC(=O)C(F)(F)F)[C@H](O)[C@H](C)O2)C1)C(=O)c1c(OC)cccc1C3=O | 857 nM (active) |  | 
CC[C@]12C=CCN3CC[C@@]4(c5cc([C@@]6(C(=O)OC)C[C@H]7C[C@@H](C(C)(F)F)CN(Cc8c6[nH]c6ccccc86)C7)c(OC)cc5N(C)[C@H]4[C@@](O)(C(=O)OC)[C@@H]1OC(C)=O)[C@@H]32 | 359 nM (active) |  | 
C=C1C[C@@H]2CC[C@@]34C[C@H]5O[C@H]6[C@@H](O3)[C@H]3O[C@H](CC[C@@H]3O[C@H]6[C@H]5O4)CC(=O)C[C@@H]3[C@@H](OC)[C@@H](C[C@H](O)CN)O[C@H]3C[C@H]3O[C@@H](CC[C@@H]1O2)C[C@@H](C)C3=C | 221 nM (active) |  | 
C[C@H]1[C@H](OC(=O)CCC(=O)O)O[C@@H]2O[C@@]3(C)CC[C@H]4[C@H](C)CC[C@@H]1[C@@]24OO3 | 1360 nM (active) |  | 
C=CC(=O)N1CC[C@@H](Oc2nc(Nc3ccc(N4CCC(N5CCN(C)CC5)CC4)cc3)c(C(N)=O)nc2CC)C1 | 2350 nM (active) |  | 
C=CC(=O)N1CCC(Oc2cc3c(Nc4ccc(Cl)c(Cl)c4F)ncnc3cc2OC)CC1 | 1360 nM (active) |  | 
CS[C@H]1SC[C@@H]2C(=O)N(C)[C@H](C(C)C)C(=O)OC[C@H](NC(=O)c3cnc4ccccc4n3)C(=O)N[C@H](C)C(=O)N(C)[C@H]1C(=O)N(C)[C@H](C(C)C)C(=O)OC[C@H](NC(=O)c1cnc3ccccc3n1)C(=O)N[C@H](C)C(=O)N2C | 8.6 nM (active) |  | 
Cc1nnc(C[C@@H]2C=C(c3ccc(Cl)cc3)c3ccccc3-n3c(C)nnc32)o1 |  | -72.6 | 
O=C(/C=C\n1cnc(-c2cc(C(F)(F)F)cc(C(F)(F)F)c2)n1)NNc1cnccn1 | 3040 nM (active) |  | 
CO[C@H](C(=O)[C@@H](O)[C@@H](C)O)C1Cc2cc3cc(O[C@H]4C[C@@H](O[C@H]5C[C@@H](O)[C@H](O)[C@@H](C)O5)[C@@H](O)[C@@H](C)O4)c(C)c(O)c3c(O)c2C(=O)[C@H]1O[C@H]1C[C@@H](O[C@H]2C[C@@H](O[C@H]3C[C@](C)(O)[C@H](O)[C@@H](C)O3)[C@H](O)[C@@H](C)O2)[C@H](O)[C@@H](C)O1 (stereo not given in full) | 171 nM (active) |  | 
CC(C)[C@]12O[C@H]1[C@@H]1O[C@@]13[C@@]1(C)CCC4=C(COC4=O)[C@@H]1C[C@@H]1O[C@@]13C2=O | 271 nM (active) |  | 
